The record followed here is PubChem BioAssay (Tox21).

In this assay the target is Beta-2 adrenergic receptor (Homo sapiens) (UniProt P07550). The assay can be described thus: Adrenergic beta2 receptor (ADRB2) small molecule agonists, cell-based qHTS assay (AID 1963593).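 Further: CHO cells stably overexpressing human ADRB2.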 The method, boiled down: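 CHO cells stably over-expressing ADRB2 were plated overnight at 37C, then dosed with compounds plus a stimulation mix containing 100uM IBMX and 25uM Ro-20-1724 for 0.5hr at room temperature. cAMP was measured by HTRF competition, 1hr.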
(Quantitative high-throughput screening tests each substance at several concentrations.)

Results filed as inconclusive are left out. A call without a number means that no potency is given here. Active and inactive are the calls of the source. The call rests on the fitted dose curve.

Chain of Beta-2 adrenergic receptor (Homo sapiens) (P07550 whole entry, looked up): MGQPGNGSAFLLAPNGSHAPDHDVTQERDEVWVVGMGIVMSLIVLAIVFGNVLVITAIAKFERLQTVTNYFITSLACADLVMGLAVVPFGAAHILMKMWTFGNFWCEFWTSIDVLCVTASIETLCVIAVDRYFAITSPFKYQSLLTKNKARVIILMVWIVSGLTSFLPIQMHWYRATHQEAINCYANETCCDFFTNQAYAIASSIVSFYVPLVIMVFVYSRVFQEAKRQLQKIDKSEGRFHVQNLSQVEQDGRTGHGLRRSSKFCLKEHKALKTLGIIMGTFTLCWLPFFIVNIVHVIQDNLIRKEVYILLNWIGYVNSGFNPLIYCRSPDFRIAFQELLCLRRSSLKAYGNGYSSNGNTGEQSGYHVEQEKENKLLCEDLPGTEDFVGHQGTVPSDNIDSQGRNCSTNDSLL

Turning to `c1ccc(OCCOc2ccccc2)cc1`, the Potency result was “inactive”.

As to `C=CC(=O)NC(C)(C)CS(=O)(=O)O`, the Potency entry is “inactive”.

`CCC(O)OC(O)CC` (stereo not drawn): the Potency entry was “inactive”.

With `CCCCCCCCCCN`, the Potency result is “inactive”.

For `CCCCCCOCCO`, the Potency result is “inactive”.

For the compound `Cc1ccc2c(c1)C(=O)OC2=O`, the Potency result is “inactive”.

Regarding `CCCCC(CC)COC(=O)c1ccc(C(=O)OCC(CC)CCCC)cc1` (stereo not drawn), the Potency entry was “inactive”.

On to `c1ccc2[nH]ccc2c1`, for which the Potency result was “inactive”.

Consider `O=[N+]([O-])c1ccccc1C(F)(F)F`, for which the Potency result was “inactive”.

For `Cc1cc(C)c(C)cc1C`, the Potency entry was “inactive”.

Take `C=C(C)C1CC=C(C)CC1` (stereo not drawn): the Potency entry is “inactive”.

Regarding `CC1(C)O[C@@H]2[C@@H](CO[C@@]3(COS(N)(=O)=O)OC(C)(C)O[C@@H]23)O1`, the Potency entry is “inactive”.

For `CCCCNS(=O)(=O)c1ccccc1`, the Potency result is “inactive”.

For the compound `COc1ccccc1[N+](=O)[O-]`, the Potency entry was “inactive”.

Consider `CC(C)OP(=O)(CP(=O)(OC(C)C)OC(C)C)OC(C)C`, for which the Potency result is “inactive”.

`O=C(O)c1[nH]n(-c2ccc(S(=O)(=O)O)cc2)c(=O)c1N=Nc1ccc(S(=O)(=O)O)cc1`: the Potency result was “inactive”.

As to `O=C1CCCCCCCCCCCN1`, the Potency result is “inactive”.

In the case of `Cc1ccccc1Cl`, the Potency entry is “inactive”.

With `C[Si](C)(C)N[Si](C)(C)C`, the Potency result was “inactive”.

Consider `Cc1cccc(O)c1C`, for which the Potency result is “inactive”.

As to `c1ccc2[nH]cnc2c1`, the Potency result is “inactive”.

On to `O=S1(=O)CCCO1`, for which the Potency result was “inactive”.

On to `NC(N)=S`, for which the Potency entry is “inactive”.

Regarding `CC(=O)N[C@@H](CS)C(=O)O`, the Potency entry was “inactive”.

With `Nc1ccc(S(=O)(=O)Nc2cnc3ccccc3n2)cc1`, the Potency entry is “inactive”.

With `O=C=NCCCCCCN=C=O`, the Potency result is “inactive”.

Consider `CC(C)(C)[C@@H](O)[C@@H](Cc1ccc(Cl)cc1)n1cncn1`, for which the Potency result is “inactive”.

Take `Cc1ccc2ncccc2c1`: the Potency result is “inactive”.

Regarding `CCCCCCCCCCCCCCCC(=O)O`, the Potency entry is “inactive”.

For `OCCCc1ccccc1`, the Potency entry is “inactive”.

For the compound `CC1(C)S[C@@H]2[C@H](NC(=O)COc3ccccc3)C(=O)N2[C@H]1C(=O)O`, the Potency entry is “inactive”.

As to `Cc1cc(=O)[nH]c(=S)[nH]1`, the Potency entry is “inactive”.

On to `NCCN1CCNCC1`, for which the Potency result is “inactive”.

In the case of `Nc1nc2ncc(CNc3ccc(C(=O)N[C@@H](CCC(=O)O)C(=O)O)cc3)nc2c(=O)[nH]1`, the Potency result was “inactive”.

For the compound `CCC[C@H](N[C@@H](C)C(=O)N1[C@H](C(=O)O)C[C@@H]2CCCC[C@@H]21)C(=O)OCC`, the Potency entry was “inactive”.

With `CCCCCCCCO`, the Potency result is “inactive”.

Regarding `Cc1ccc(S(=O)(=O)NCl)cc1`, the Potency entry was “inactive”.

With `Cc1ccccc1C=O`, the Potency entry is “inactive”.

As for `COCC(=O)O`, the Potency result was “inactive”.

Turning to `CCCCC(=O)O`, the Potency entry was “inactive”.

In the case of `COc1ccc([C@@H]2CC(=O)c3c(O)cc(O[C@@H]4O[C@H](CO[C@@H]5O[C@@H](C)[C@H](O)[C@@H](O)[C@H]5O)[C@@H](O)[C@H](O)[C@H]4O)cc3O2)cc1OC`, the Potency entry is “inactive”.

With `C=CCOC(=O)CC(C)C`, the Potency result is “inactive”.

As to `COc1cc(C=O)ccc1O`, the Potency result was “inactive”.

`CC[Si](OC(C)=O)(OC(C)=O)OC(C)=O`: the Potency result was “inactive”.

For the compound `NCCN`, the Potency result is “inactive”.

For the compound `CSc1ccc(Cl)cc1`, the Potency entry was “inactive”.

Consider `c1ccc(Oc2ccccc2)cc1`, for which the Potency result was “inactive”.

Take `COCC(C)O` (stereo not drawn): the Potency result is “inactive”.

As for `CCC(O)OCCCOC` (stereo not drawn), the Potency result was “inactive”.

In the case of `CCCCCNCCCCC`, the Potency entry was “inactive”.

Take `COc1ccc(OC)cc1`: the Potency entry was “inactive”.

In the case of `O=C1c2c(O)cccc2Cc2cccc(O)c21`, the Potency entry was “inactive”.

Regarding `CCCCCCCCCCO`, the Potency result is “inactive”.

Turning to `CC(=O)c1ccc(O)cc1`, the Potency result is “inactive”.

As for `CCc1ccc(O)cc1`, the Potency result is “inactive”.

For `Brc1nc2ccccc2s1`, the Potency entry is “inactive”.

As to `NS(=O)(=O)O`, the Potency entry is “inactive”.

For the compound `CCCCCCCC(=O)OC`, the Potency result is “inactive”.

As to `C=CC(=O)OCCCCCCCC(C)C`, the Potency result is “inactive”.

Take `CC/C=C(\C(=O)N[C@@H]1C(=O)N2C(C(=O)OCOC(=O)C(C)(C)C)=C(COC(N)=O)CS[C@H]12)c1csc(N)n1`: the Potency result was “inactive”.

Consider `Cc1ccc([N+](=O)[O-])c(C)c1`, for which the Potency entry was “inactive”.

As for `Clc1ccc(Sc2cc(Cl)c(Cl)cc2Cl)cc1`, the Potency entry was “inactive”.

In the case of `CCCCOCCOCCOC(C)=O`, the Potency entry is “inactive”.

With `OC1CCCCC1`, the Potency result was “inactive”.

`CCc1ccccc1CC`: the Potency entry is “inactive”.

Regarding `CC(=O)Nc1ccc(C(=O)O)cc1`, the Potency result is “inactive”.

Consider `COc1ccc(CCC(C)=O)cc1`, for which the Potency entry was “inactive”.

Take `CC(C)OB(OC(C)C)OC(C)C`: the Potency result is “inactive”.

As for `CC(C)(C)C1CCC(O)CC1` (stereo not drawn), the Potency result was “inactive”.

For `c1ccncc1`, the Potency result was “inactive”.

Regarding `CC(C)=CCO`, the Potency result is “inactive”.

In the case of `C=Cc1ccc(C)cc1`, the Potency entry is “inactive”.

`O=Cc1ccccc1O`: the Potency entry was “inactive”.

Regarding `FC(F)(F)c1ccc(Cl)c(Cl)c1`, the Potency entry is “inactive”.

In the case of `Nc1ccc(Cl)cc1Cl`, the Potency result was “inactive”.

With `CCCCCCCCOc1ccc(C(=O)c2ccccc2)c(O)c1`, the Potency entry was “inactive”.

Turning to `C[Si](O[Si](C)(C)C)O[Si](C)(C)C`, the Potency result was “inactive”.

`CCCCC1(COC(=O)CCC(=O)O)C(=O)N(c2ccccc2)N(c2ccccc2)C1=O`: the Potency result is “inactive”.

With `CCCCC/C=C\C/C=C\CCCCCCCC(=O)OC`, the Potency result was “inactive”.

With `CC1COC(=O)O1` (stereo not drawn), the Potency result was “inactive”.

For `C=C(C#N)C(=O)OCC`, the Potency result is “inactive”.

With `CCc1cccc(C)c1N`, the Potency entry is “inactive”.

For the compound `OC[C@]1(O)OC[C@@H](O)[C@H](O)[C@@H]1O`, the Potency result is “inactive”.
